Reference: PubChem BioAssay AID1851 (National Center for Advancing Translational Sciences (NCATS), 2009)
Where “and” joins values, the source holds several entries; their conditions need not be identical. Equal values may be shown once. About 4,000 (25%) of roughly 16,000 compounds were called active. Another 26% or so got no clear call; they are omitted. The call rests on the fitted dose curve; in most records, active means well fitted curve in the direction sought with a large enough effect; inconclusive means small, poorly fitted or top-dose-only effect, or effect the other way; inactive means no such curve, though single readings can be large or run the other way. These entries were drawn from the full list. More than one record can exist for a structure, and the calls need not agree.

Target: Cytochrome P450 2C9 (Homo sapiens) (UniProt P11712)
Sequence (P11712 whole entry, looked up): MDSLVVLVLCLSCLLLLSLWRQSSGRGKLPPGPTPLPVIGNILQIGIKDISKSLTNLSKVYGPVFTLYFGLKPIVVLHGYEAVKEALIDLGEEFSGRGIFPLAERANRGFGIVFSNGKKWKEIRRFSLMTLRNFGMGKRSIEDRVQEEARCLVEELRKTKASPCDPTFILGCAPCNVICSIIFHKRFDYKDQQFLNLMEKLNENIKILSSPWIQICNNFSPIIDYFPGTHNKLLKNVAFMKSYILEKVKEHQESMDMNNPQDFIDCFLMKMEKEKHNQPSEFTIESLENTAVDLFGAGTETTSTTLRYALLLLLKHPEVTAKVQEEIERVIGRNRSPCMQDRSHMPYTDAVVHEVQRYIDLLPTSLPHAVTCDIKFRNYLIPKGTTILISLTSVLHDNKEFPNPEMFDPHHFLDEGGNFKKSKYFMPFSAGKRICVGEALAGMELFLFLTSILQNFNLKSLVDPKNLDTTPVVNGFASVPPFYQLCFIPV
Test: Cytochrome panel assay with activity outcomes
Settings: recombinant CYP, pro-luciferin dealkylation, luminescence, p450-cyp2c9; series mostly up to 57.1 µM; activity, negative = inhibition: at the top concentration
On the % scale 0 is the no-effect control and ±100 the full control effect.

Row | Compound | AC50 | activity, negative = inhibition
1 | Fc1cccc(/C=N\N=C/c2cccc(F)c2)c1 | – | -17.3% (inactive)
2 | COc1ccc(N(CC(=O)NCc2cccc(OC)c2)S(=O)(=O)c2c(C)noc2C)cc1 | 7.94 µM (active) | –
3 | Cc1noc(C)c1C(=O)N1CCC2(CCCN(Cc3ccccc3)C2)CC1 | – | 10.1% (inactive)
4 | CN(Cc1ccco1)C(=O)C1CCC(=O)N1Cc1ccc(F)cc1 (configuration not stated) | – | -48.2% (inactive)
5 | O=C(Nc1ccc(F)cc1Cl)c1ccc2c(=O)n3c(nc2c1)CCCCC3 | – | -38.3% (inactive)
6 | Cc1ccc(CS(=O)(=O)CCC(=O)NCCCOC(C)C)cc1 | – | -10.3% (inactive)
7 | COc1ccccc1CNc1ncncc1-c1ccccc1Cl | – | -27.8% [at 2.29 µM] (inactive)
8 | O=C(NNC(=S)NCc1ccco1)c1ccc(Cl)s1 | 4.47 µM (active) | –
9 | N#C/C(=C\c1ccc(Cl)cc1)c1nc2ncccc2[nH]1 | 7.08 µM (active) | –
10 | CCOC(=O)C1=C(c2ccccc2)N=c2s/c(=C\c3cccc(O)c3)c(=O)n2C1c1cccs1 (configuration not stated) | – | -16.1% (inactive)
11 | CC1CN(C(=O)CN2C(=O)NC3(CCCCCC3)C2=O)CC(C)O1 (configuration not stated) | – | -2.81% (inactive)
12 | CC(C)Nc1nc(NC(C)(C)C)nc(Oc2ccc(=O)n(-c3ccccc3)n2)n1 | 20 µM (active) | –
13 | COc1ccc(N2CCN(C(=S)Nc3cc(C)cc(C)c3)CC2)cc1 | – | -13.1% (inactive)
14 | Cc1ccc(C(=O)C2CCNCC2)cc1 | inactive | –
15 | O=C(O)[C@H](CCc1ccccn1)c1ccccc1 | – | -5.61% [at 11.4 µM] (inactive)
16 | COc1cccc(Nc2ncc3nc(-c4cn(C)c5ccccc45)c(=O)n(CCC#N)c3n2)c1 | – | -6.19% (inactive)
17 | c1ccc2c(c1)CCCc1cc(NCCN3CCOCC3)nnc1-2 | – | 8.78% [at 25.6 µM] (inactive)
18 | O=C(c1cc(C(F)(F)F)cc(C(F)(F)F)c1)N1CCC2(CC1)CCN(c1ccccn1)CC2 | – | 9.59% (inactive)
19 | CCOc1ccc(NCc2nnc(SCc3ccccc3Cl)n2-c2ccccc2)cc1 | 7.94 µM (active) | –
20 | Cc1noc(C)c1-c1nc(NCCN2CCOCC2)c2ccccc2n1 | – | 1.01% [at 2.29 µM] (inactive)
21 | Clc1ccccc1-c1nc(-c2ccncc2)no1 | – | -19.4% [at 11.4 µM] (inactive)
22 | CNc1ncnc2ccc(-c3cccc(NS(C)(=O)=O)c3)cc12 | – | -18.3% [at 2.29 µM] (inactive)
23 | CC(C)(C)NC(=S)Nc1ccc(Nc2ccccc2)cc1 | 7.08 µM (active) | –
24 | O=C(Nc1ccnc(-c2cccnc2)n1)c1cccc(Cl)c1Cl | 3.98 µM (active) | –
25 | O=C(Oc1ccccc1)N1CCC2(CC1)CCN(c1ncccn1)CC2 | 15.8 µM (active) | –

Row | Compound | AC50 | activity, negative = inhibition
26 | CC(=O)c1cc2ccccc2oc1=O | inactive | –
27 | CCOC(=O)C1=NNC2(c3ccc(Cl)cc3)C(=O)N(c3cc(C)cc(C)c3)C(=O)C12 (configuration not stated) | 3.55 µM (active) | –
28 | CNCCNS(=O)(=O)c1cccc2cnccc12 | – | -29.4% (inactive)
29 | FC(F)(F)c1ccc(N2CCOCC2)c(Nc2nc3ccccc3n3cnnc23)c1 | 15.8 µM (active) | –
30 | O=C(Nc1c(C(=O)N2CCOCC2)cnn1-c1ccccc1)c1ccco1 | – | 4.62% (inactive)
31 | CN(C)c1ccc(-c2nc(N3CCNCC3)c3ccccc3n2)cc1 | – | 0.369% [at 2.29 µM] (inactive)
32 | Cc1ccc(N2C(=O)c3n[nH]c(C)c3C2c2ccccn2)cc1 (configuration not stated) | – | -12.8% (inactive)
33 | O=C(c1cccc(F)c1)N1CCC2(CC1)CCN(c1ccccc1)CC2 | – | -28.2% (inactive)
34 | C#CCCCO/N=C1/C[C@@H](O)[C@@H](O)[C@@H]2[C@@H]3C(=O)N(C[C@@H]4CCCO4)C(=O)[C@H]3CC[C@H]12 | – | -17.1% [at 11.4 µM] (inactive)
35 | Cc1cccc(C)c1NC(=O)/C(C#N)=C/c1cccs1 | 11.2 µM (active) | –
36 | Cc1ccccc1C(=O)N/N=C/c1ccncc1 | 12.6 µM (active) | –
37 | O=C(Nc1cccc(NC(=O)N2CCN(c3ccccc3)CC2)c1)N1CCN(c2ccccc2)CC1 | 7.94 µM (active) | –
38 | Cc1ccc(Cl)cc1-n1c(=O)cc(N2CC(C)OC(C)C2)[nH]c1=O (configuration not stated) | – | 35.2% (inactive)
39 | CCC(Sc1nc2cc3c(cc2c(=O)n1Cc1ccco1)OCO3)C(=O)Nc1cccc(OC)c1 (configuration not stated) | 2 µM (active) | –
40 | CCCCn1c(=N)n(CC(=O)c2ccco2)c2ccccc21 | – | -8.19% (inactive)
41 | CCCn1nc(Oc2nc(NCC)nc(NC(C)C)n2)ccc1=O | – | -18.8% (inactive)
42 | C=CCNC(=O)C1CCN(S(=O)(=O)CC)CC1 | – | -14.6% (inactive)
43 | CCCCSc1nnc(-c2ccc(C)cc2)n1C | – | 14.8% (inactive)
44 | CC(=O)/C=C/c1ccc2ccccc2n1 | – | -7.35% (inactive)
45 | CC(C)=C[C@H]1[C@@H](COC(=O)c2ccccc2Cl)C1(C)C | – | -5.63% [at 11.4 µM] (inactive)
46 | Cc1cc(Cc2c(C)c(C)c(Cc3cc(C)cc(C(C)(C)C)c3O)c(C)c2C)c(O)c(C(C)(C)C)c1 | – | 9.35% [at 11.4 µM] (inactive)
47 | CC1(C)CC(=O)C2=C(C1)N(Cc1ccccc1)C(=O)C2(O)C(F)(F)F (configuration not stated) | – | -15.3% (inactive)
48 | N#Cc1c(NC(=O)CCC(=O)O)ccc2ccccc12 | – | -7.5% [at 11.4 µM] (inactive)
49 | Cc1ccc(C)c(S(=O)(=O)NC(CC(C)C)C(=O)O)c1 (configuration not stated) | – | 2.73% (inactive)
50 | O=C(c1ccc(COc2ccc(F)cc2)o1)n1cccn1 | 17.8 µM (active) | –

Row | Compound | AC50 | activity, negative = inhibition
51 | O=C(c1cnc(-c2ccccc2)s1)c1ccc(Cl)cc1Cl | 20 µM (active) | –
52 | COc1ccc(/C=N/NC(=O)c2cc(-c3ccc(C)cc3C)nc3ccccc23)cc1COC(C)=O | 0.794 µM (active) | –
53 | CS(=O)(=O)N1CCC2(CC1)CN(c1ncccn1)C2 | – | 21.2% (inactive)
54 | O=C1C2C3C=CC(C2C(=O)N1CN1CCOCC1)C1C2C(=O)N(CN4CCOCC4)C(=O)C2C31 (configuration not stated) | – | -4.42% [at 11.4 µM] (inactive)
55 | Cn1sc(NC(=O)c2ccccc2)nc1=O | 14.1 µM (active) | –
56 | O=C1C=C(NCC2CCCO2)C2(CCCCC2)O1 (configuration not stated) | – | -9.85% (inactive)
57 | Cc1cc(C)nc(Nc2n[nH]c(-c3cccc4ccccc34)n2)n1 | – | 23.5% (inactive)
58 | NC[C@](O)(CS(=O)(=O)O)c1ccc(Cl)cc1 | – | 11.2% (inactive)
59 | O=[N+]([O-])c1ccccc1N=Nc1c(O)[nH]c2ccc(S(=O)(=O)O)cc12 | – | -11% [at 11.4 µM] (inactive)
60 | COCCNC(=O)CSc1nc2ccc(N3CCOCC3)cc2c(=O)n1Cc1ccc(OC)cc1 | 5.62 µM (active) | –
61 | COc1ccc(O[C@H]2C=C[C@@H](c3ccccc3)O[C@H]2COC(=O)CC/C(C)=N/OCC[C@@H]2C=C[C@H](OC(C)=O)[C@H](COC(C)=O)O2)cc1 | 3.98 µM (active) | –
62 | CSc1nnc(-c2sccc2OCc2ccccc2)n1C | 17.8 µM (active) | –
63 | Cc1ccc(N=Nc2c(=O)[nH]n3c(C)cc(C)nc23)cc1 | – | -17% (inactive)
64 | COc1ccc(NC(=O)C(c2ccc(OC)cc2)N(C)C(=O)CNC(C)=O)cc1 (configuration not stated) | – | -6.03% (inactive)
65 | CN(C)c1nc(N)c(C(=O)N=C(N)N)nc1Cl | – | -9.29% (inactive)
66 | CS(=O)(=O)N1CCC2(CCN(C(c3ccccc3)c3ccccc3)CC2)CC1 | – | -25.5% (inactive)
67 | Nc1ccc(N(S(=O)(=O)c2ccccc2)S(=O)(=O)c2ccccc2)c(Cl)c1 | 3.16 µM (active) | –
68 | COc1ccccc1C(c1nnnn1C(C)(C)C)N1CCN(Cc2ccncc2)CC1 (configuration not stated) | 0.631 µM (active) | –
69 | Cc1nc2cnc(N3CCN(C)CC3)nc2n(-c2ccccc2)c1=O | – | 23.4% (inactive)
70 | O=c1[nH]c2[nH]c(=S)[nH]c(=S)c2[nH]1 | 1.26 µM (active) | –
71 | CC(C)(C(=O)c1cccnc1)c1cccnc1 | – | -1.97% [at 25.6 µM] (inactive)
72 | C/C(CC/C(C)=N/O)=N/O | – | -9.93% [at 11.4 µM] (inactive)
73 | CN(C)CCNS(=O)(=O)N(C)C | – | 11.3% [at 11.4 µM] (inactive)
74 | Cc1scc2c1N(C(=O)CN1CCN(C)CC1)c1ccccc1NC2=O | inactive and 2.51 µM (active) | –
75 | Cc1ccc(C(=O)/C=C2\NCC(C)NC2=O)cc1 (configuration not stated) | – | -2.82% (inactive)

Row | Compound | AC50 | activity, negative = inhibition
76 | CCOc1ccc(NC(=S)N(Cc2ccc(Cl)cc2)Cc2ccco2)cc1 | 10 µM (active) | –
77 | Cc1ccc(Nc2nc(-c3sc(NC(=O)c4cccc(Cl)c4)nc3C)cs2)cc1 | inactive | –
78 | O=C(N/N=C/c1ccc(Cl)cc1Cl)c1cccc(F)c1 | 15.8 µM (active) | –
79 | NS(=O)(=O)c1cc(C(=O)O)c(Cl)c([N+](=O)[O-])c1Cl | – | 8.24% [at 11.4 µM] (inactive)
80 | Cc1nnc(NC(=O)CSc2ncnc3c2cnn3-c2ccccc2C)s1 | – | -21.4% (inactive)
81 | CCOC(=O)c1c(NC(=O)c2c(C)noc2C)sc2c1CCCCC2 | – | -13.5% (inactive)
82 | Cc1ccc(CNC(=O)CCc2c(C)nc3ncnn3c2C)cc1 | – | 0.499% (inactive)
83 | CC(CC(=O)O)(CC(=O)O)c1ccccc1 | – | 13.9% [at 11.4 µM] (inactive)
84 | Cc1ccc(C2NC(c3ccc(C)cc3)C(C)C(=NO)C2C)cc1 (configuration not stated) | 6.31 µM (active) | –
85 | CNC[C@@H](SC)c1ccc(O)c(O)c1 | – | 0.961% [at 11.4 µM] (inactive)
86 | Cc1cnc(CNc2ncnc3ccc(-c4ccoc4)cc23)cn1 | – | 11.8% [at 2.29 µM] (inactive)
87 | O=C(NCc1ccccc1)c1cccc(COc2cccc(Cl)c2)c1 | 17.8 µM (active) | –
88 | CC(=O)N1c2ccc(S(=O)(=O)CCC(=O)O)cc2CC1C (configuration not stated) | – | -18% (inactive)
89 | CN(C)C(=O)c1ccc(-c2cncnc2-n2ccnc2)cc1 | – | 12.6% [at 2.29 µM] (inactive)
90 | Nc1nc(Br)c2c(F)cccc2c1-c1ccc(Cl)cc1 | 4.47 µM (active) | –
91 | CC(C)n1c(N2CCN(C(=O)Nc3ccccc3)CC2)nc2ccccc21 | 6.31 µM (active) | –
92 | COc1ccc2cc(CCNC(=O)C3CC3)c(=O)[nH]c2c1 | – | -6.56% (inactive)
93 | C[C@@H](CCCCC(=O)Nc1ccc(C(F)(F)F)cc1)NCCc1cnc[nH]1 | 7.94 µM (active) | –
94 | C[C@@H]1CC[C@@H]2C(=O)N3[C@@H](CC[C@@H](C)[C@@H]3c3ccc(-c4ccco4)cc3)C(=O)N2[C@H]1c1ccc(-c2ccco2)cc1 | – | -27.5% [at 11.4 µM] (inactive)
95 | CNc1nc(-c2cccc(NS(C)(=O)=O)c2)nc2ccccc12 | – | 27.5% [at 2.29 µM] (inactive)
96 | Cc1ccc(S(=O)(=O)N[C@H](CN)C(=O)O)cc1 | – | -0.685% [at 11.4 µM] (inactive)
97 | O=C(O)c1ccccc1C(=O)NNc1ccc(Cl)cc1 | inactive | –
